Our source for the growth values is PubChem BioAssay (NCI).

The panel holds about 83,000 compounds, 20% with a hit somewhere; the sample as a whole holds those more often.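 Interpretation: 100, growth as untreated; towards 0, rising growth inhibition; 0, no net growth; 0 to -100, cell death. Compounds scoring below 10 were considered active.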 Values without a mark were called inactive. Calls of active or inactive are those of the source.

Holding throughout (experiment): NCI-60 one-dose screen, 48 h (100 = growth as untreated, 0 = no growth, -100 = all killed)
The subject of one test is NCI-H522 lung. The settings on record: 10 µM unless noted.
The next test relates to COLO 205 colon. The note with it: 10 µM.
A further test relates to MALME-3M melanoma. The note with it: 10 µM unless noted.
A further test concerns RXF 393 renal. The settings on record: 10 µM unless noted.
Another test relates to U251 CNS. The settings on record: 10 µM unless noted.
The test system of the next test is LOX IMVI melanoma. The settings on record: 10 µM unless noted.
Another test has as its system EKVX NSCLC. The note with it: 10 µM unless noted.
In a further test the test system is CAKI-1 renal. The settings on record: 10 µM unless noted.
The subject of the next test is CCRF-CEM leukemia. The settings on record: 10 µM unless noted.
Another test relates to MOLT-4 leukemia. The note with it: 10 µM.
In the next test the test system is SR leukemia. The note with it: 10 µM.
For the next test, the system named is RPMI-8226 leukemia. The settings on record: 10 µM unless noted.
Another test deals with SK-OV-3 ovarian. The settings on record: 10 µM unless noted.
The subject of a further test is BT-549 breast. The note with it: 10 µM.
A further test deals with SW-620 colon. The settings on record: 10 µM unless noted.
A further test concerns HCT-116 colon. The note with it: 10 µM unless noted.
The next test has as its system M14 melanoma. The note with it: 10 µM unless noted.
For a further test, the system named is TK-10 renal. The note with it: 10 µM unless noted.

As for `O=[N+]([O-])c1ccccc1N1CCNCC1`, the growth is 88.6% with NCI-H522 lung; 104% in the test with COLO 205 colon; 89% with MALME-3M melanoma; 121% with RXF 393 renal; 97.4% in the test on U251 CNS; 95.8% in the test on LOX IMVI melanoma. The growth is 104% in the test on EKVX NSCLC; 94.1% in the test on CAKI-1 renal; 112% with CCRF-CEM leukemia; 103% in the test with MOLT-4 leukemia; 88.5% in the test with SR leukemia; 118% in the test with RPMI-8226 leukemia. In addition, the growth in the test with SK-OV-3 ovarian was 96%; with BT-549 breast it was 111%; in the test on SW-620 colon, 104%; in the test with HCT-116 colon, 101%.

For the molecule `[O]=[Sn]([CH]1CCCCC1)[CH]1CCCCC1`, the growth was -72.6% (active) in the test with NCI-H522 lung; -89.9% (active) in the test on COLO 205 colon; -72.2% (active) in the test with MALME-3M melanoma; -99% (active) with RXF 393 renal; -88.6% (active) in the test on M14 melanoma; -89.6% (active) with LOX IMVI melanoma. Also, the growth with TK-10 renal is -93.8% (active); in the test with CAKI-1 renal, -93.5% (active); in the test with CCRF-CEM leukemia, -42.2% (active); in the test with SR leukemia, 14.8%; in the test on SK-OV-3 ovarian it was -98.2% (active); in the test with BT-549 breast, -99.3% (active). Besides, the growth with SW-620 colon was -86.8% (active); in the test on HCT-116 colon, -97.5% (active).

Take `O=C(O)c1nn(Cc2ccc(Cl)cc2)c2ccccc12`: the growth with NCI-H522 lung was 96.8%; in the test with COLO 205 colon, 111%; with MALME-3M melanoma it was 113%; with RXF 393 renal, 123%; with M14 melanoma, 107%; in the test with U251 CNS, 100%. Further, the growth with LOX IMVI melanoma is 101%; in the test on TK-10 renal it was 123%; with CAKI-1 renal, 106%; in the test with CCRF-CEM leukemia it was 98.7%; in the test on MOLT-4 leukemia, 111%; in the test with SR leukemia it was 97.3%. Further, the growth is 98.4% in the test with RPMI-8226 leukemia, 113% in the test on SK-OV-3 ovarian, 122% in the test on BT-549 breast and 103% in the test with HCT-116 colon.

Regarding `CC(C)C1c2ccc(O)cc2Oc2nc(N)c(C#N)c(N)c21` (stereo not given), the growth is 86.4% in the test on NCI-H522 lung; 109% in the test on COLO 205 colon; 129% in the test on M14 melanoma; 95.8% in the test with U251 CNS; 103% in the test with LOX IMVI melanoma; 93.5% with CAKI-1 renal. Also, the growth in the test with CCRF-CEM leukemia was 94.8%; in the test with MOLT-4 leukemia, 98.1%; in the test on SR leukemia, 97.1%; with RPMI-8226 leukemia, 89.4%; with SK-OV-3 ovarian it was 116%; in the test with BT-549 breast it was 84.2%. The growth in the test on HCT-116 colon is 103%.

On to `Cc1ccccc1O`, for which the growth in the test on NCI-H522 lung is 99%; in the test with COLO 205 colon it was 105%; in the test on MALME-3M melanoma, 115%; in the test on RXF 393 renal, 102%; in the test on M14 melanoma, 101%; in the test with U251 CNS it was 105%. Further, the growth is 91.5% in the test on LOX IMVI melanoma; 111% in the test on EKVX NSCLC; 115% in the test with TK-10 renal; 96.2% in the test with CAKI-1 renal; 103% with CCRF-CEM leukemia; 107% in the test on MOLT-4 leukemia. Further, the growth with SR leukemia was 128%; in the test on RPMI-8226 leukemia, 108%; with SK-OV-3 ovarian it was 97.5%; with BT-549 breast, 102%; in the test on SW-620 colon it was 112%; with HCT-116 colon, 103%.

For the molecule `ClCCN(CCCl)c1nc(Cl)c(C2CC(c3ccccc3)=NN2c2ccccc2)s1` (stereo not given), the growth in the test on NCI-H522 lung was 75.1%; in the test with COLO 205 colon, 95.3%; in the test on MALME-3M melanoma it was 113%; with RXF 393 renal, 94.2%; in the test with U251 CNS, 86.1%; in the test with LOX IMVI melanoma, 85.3%. In addition, the growth in the test with EKVX NSCLC was 89.5%; in the test on TK-10 renal, 108%; in the test with CAKI-1 renal it was 81.4%; with CCRF-CEM leukemia, 88.9%; with MOLT-4 leukemia it was 75.4%; in the test with SR leukemia it was 88.4%. In addition, the growth was 82.9% in the test on SK-OV-3 ovarian, 99.3% in the test on BT-549 breast and 86% in the test with SW-620 colon.

Take `COc1cc(/C=C\c2cc(OC)c(OC)c(OC)c2)cc(N/C=C\C(=O)c2ccc(OC(F)(F)F)cc2)c1OC`: the growth with NCI-H522 lung was -54.8% (active); in the test on COLO 205 colon, 3.12% (active); in the test with M14 melanoma it was -4.87% (active); in the test on U251 CNS, 14.8%; with LOX IMVI melanoma it was 33.4%; in the test with CAKI-1 renal, 45.5%. Moreover, the growth in the test with CCRF-CEM leukemia was 8.99% (active); in the test with MOLT-4 leukemia, 34.6%; with SR leukemia it was 4.84% (active); with RPMI-8226 leukemia, 11.8%; in the test with SK-OV-3 ovarian, 19.9%; with BT-549 breast, 44.8%. Moreover, the growth with SW-620 colon was 26.3%; in the test with HCT-116 colon, 8.14% (active).

In the case of `CC(C)(C)NCC(O)c1ccccc1Cl` (stereo not given), the growth in the test with NCI-H522 lung is -37.2% (active); in the test with COLO 205 colon, 5.34% (active); in the test on MALME-3M melanoma, 35.8%; in the test with RXF 393 renal it was -19.8% (active); in the test on M14 melanoma it was -12.8% (active); in the test on U251 CNS it was 10.2%. For the same molecule, the growth is 35.1% in the test on LOX IMVI melanoma; 53.6% in the test on EKVX NSCLC; 54.6% in the test on CAKI-1 renal; 10.5% in the test with CCRF-CEM leukemia; 31.6% in the test on MOLT-4 leukemia; 6.19% (active) in the test on RPMI-8226 leukemia. In addition, the growth is 9.23% (active) with SK-OV-3 ovarian, 35.2% in the test on BT-549 breast and 7.48% (active) in the test with HCT-116 colon.

Consider `C1CN1c1nc(N2CC2)nc(N2CC2)n1`, for which the growth is -12.1% (active) in the test with NCI-H522 lung; 61.4% with COLO 205 colon; 49.7% with MALME-3M melanoma; 39% in the test with RXF 393 renal; 25.1% with M14 melanoma; 7.27% (active) in the test on U251 CNS. The growth was 86.3% in the test with EKVX NSCLC; 78.3% in the test on TK-10 renal; 6.72% (active) with CAKI-1 renal; 15.6% in the test with CCRF-CEM leukemia; 10.5% in the test with MOLT-4 leukemia; 6.79% (active) in the test on SR leukemia. In addition, the growth is 29.3% with RPMI-8226 leukemia, 38.1% with SK-OV-3 ovarian, 46.1% in the test with BT-549 breast and 42.6% with HCT-116 colon.

Take `CC(/C=N/N=C(N)N)=N/N=C(N)N`: the growth in the test on NCI-H522 lung is 117%; with COLO 205 colon, 81.7%; in the test on M14 melanoma, 92.4%; in the test with LOX IMVI melanoma, 88.9%; with EKVX NSCLC, 92.9%; with TK-10 renal, 74.2%. The growth with CAKI-1 renal was 83%; in the test with CCRF-CEM leukemia it was 90.1%; in the test on MOLT-4 leukemia it was 101%; with SR leukemia it was 78.4%; in the test on RPMI-8226 leukemia, 95.7%; in the test with SK-OV-3 ovarian, 97.2%. In addition, in the test on HCT-116 colon, the growth was 83.9%.
